This passage reports fluorescence intensity results from PubChem BioAssay AID624483 (NMMLSC, 2012).

Each structure is given as a SMILES string. Screen size: about 360,000 compounds; about 11,000 (3.1%) were called active. Inconclusive results (about 2%) are left out. The full list was thinned out, with actives kept by preference. A number with no mark means an inactive call. No stated cut-off is given here; in the data, active means fluorescence intensity above about 16000; inconclusive means no clear call, values can overlap the other calls; inactive means below that.

The test is described as follows: compound fluorescence in toxin protease inhibitor counterscreen, primary screen, artefact control for toxin protease inhibitor project, biochemical, multiplex microsphere, HTS (AID 624483). The settings on record: compound autofluorescence counterscreen, microsphere flow cytometry; hits give high values. (The purpose of a counterscreen is to sort out artefacts and off-target activity.)
For the compound `OCCC1CN(Cc2ccc3nsnc3c2)CCN1C1CCCCC1` (configuration not stated), the fluorescence intensity was 2180. In the case of `O=C(NCc1ccccc1Cl)c1csc([C@@H]2O[C@H](CO)[C@@H](O)[C@H]2O)n1`, the fluorescence intensity was 3690. For the compound `O=C(O)C1CCCN1S(=O)(=O)c1ccc2c(c1)CCC2` (configuration not stated), the fluorescence intensity was 7810. Turning to `CCn1c(SCC(=O)NCC2CCCO2)nc2cc(S(=O)(=O)N3CCCCC3)ccc21` (configuration not stated), the fluorescence intensity was 3450. As for `CC1(C)OC(=O)C2=C(C[C@@H](C3CC3)O[C@H]2c2ccc(Cl)cc2)O1`, the fluorescence intensity is 5960.

For the compound `Cn1c(Cc2cccs2)nnc1SCC(=O)Nc1ccccc1`, the fluorescence intensity is 5420. Regarding `CCS(=O)(=O)Nc1cc(C(=O)OC)ccc1C(=O)OC`, the fluorescence intensity was 20300 (active). Turning to `CC1(C(=O)Nc2cccc3c2CCCC3)CCN1C(=O)C1(c2ccccc2)CC1` (configuration not stated), the fluorescence intensity is 3760.

In the case of `CCOc1ccc(CCN2C(=O)C(=O)N([C@@H](Cc3ccc(O)cc3)CN3CCC[C@H]3CN3C(=O)C(=O)NC[C@@H]3CC(C)C)C[C@@H]2Cc2ccccc2)cc1`, the fluorescence intensity is 4410. `O=C(CSc1nnc(-c2cnccn2)n1Cc1ccco1)c1ccc(Cl)c(Cl)c1`: the fluorescence intensity was 9950. For the compound `O=C1CCCC(O)=C1N=Nc1ccc2ncsc2c1`, the fluorescence intensity is 2580. In the case of `COc1ccc(-c2cc(C(=O)N3CCN(Cc4ccc5c(c4)OCO5)CC3)on2)cc1OC`, the fluorescence intensity is 5740. For `CC(C)CNS(=O)(=O)c1ccc(CCC(=O)NCc2ccc(Cl)cc2)cc1`, the fluorescence intensity is 3570. Turning to `Cc1ccccc1CN1CCN(C(=O)c2cccc(F)c2)CC1`, the fluorescence intensity is 2980.

Consider `CCOC(=O)N1CCN(C(=O)c2cn(C)c3ccc(S(=O)(=O)N4CCCC4)cc3c2=O)CC1`, for which the fluorescence intensity is 19900 (active).

Regarding `Cn1c2ccccc2n2c(=O)c(=O)n(CC(=O)c3ccc(F)cc3)nc12`, the fluorescence intensity was 8720. For the compound `O=C(NCc1ccco1)C1CCCN(S(=O)(=O)c2cnc[nH]2)C1` (configuration not stated), the fluorescence intensity is 5600. As for `CCOC(=O)C1C(c2ccc(OC)c(OC)c2)c2c([nH][nH]c2=O)CC1(C)O` (configuration not stated), the fluorescence intensity is 4630. For `O=C1Nc2ccccc2NC(c2ccc3c(c2)OCO3)=C1N(Cc1ccc(F)cc1)C(=O)c1ccco1`, the fluorescence intensity was 5250. Turning to `CS(=O)(=O)c1ccc2c(c1)SC1=NC(=O)/C(=C/c3ccco3)C(=N)N12`, the fluorescence intensity is 20000 (active). Under `CC(=O)Nc1ccc(SCC(=O)NC(=O)c2ccc(Cl)cc2)cc1` stands 3220; under `Cc1ccc2nc(-c3ccc(SCC(=O)Nc4cc(C)on4)nc3)[nH]c2c1`, 2760; under `CCOC(=O)c1[nH]c(C)c(C(=O)OCC(=O)N2c3ccccc3CC2C)c1C` (configuration not stated), 19700 (active).

For `O=C1C(C=NCC2CCCO2)=C(O)c2ccccc21` (configuration not stated), the fluorescence intensity was 21000 (active). Under `O=C(NCc1ccccn1)[C@@H]1CCCN1C(=O)[C@@H]1CCCN1C(=O)c1ccccc1` stands 5750. Regarding `O=C(NCCS(=O)(=O)N1CCN(c2ccccc2)CC1)c1cc(=O)c2ccccc2o1`, the fluorescence intensity is 2940. Under `C=CCn1c(COc2ccc(F)cc2)nnc1SCC(=O)Nc1cccc(S(N)(=O)=O)c1` stands 4780; under `CC(=O)Nc1ccc(NC(=O)CCCNC(=O)c2ccc(Cl)cc2)cc1`, 5820. In the case of `CNC(=O)CN1C(=O)NC(c2ccccc2)(c2ccccc2)C1=O`, the fluorescence intensity was 4630. For the compound `N/C(=N\OC(=O)CCC1CCCCC1)c1ccccn1`, the fluorescence intensity is 16300 (active). Turning to `CCOC(=O)c1cccc(NC(=O)CCn2nnc3ccccc32)c1`, the fluorescence intensity was 4180.

In the case of `CC(=O)c1ccc(NC(=O)Cn2c(=O)oc3ccccc32)cc1`, the fluorescence intensity is 3040. Consider `Cc1ccc(CN(CC(=O)NC2CCCCC2)C(=O)c2csnn2)cc1`, for which the fluorescence intensity is 5650. Consider `CCN(c1ccccc1)S(=O)(=O)c1ccc(C(=O)Nc2ccccc2OC)cc1`, for which the fluorescence intensity was 3100. Under `CC(C)C[C@H]1CNC(=O)C(=O)N1C[C@@H]1CCCN1C[C@H](Cc1ccccc1)N1C[C@H](CC(C)C)N(CC2CCCCCC2)C(=O)C1=O` stands 5660. On to `COc1ccc2oc(=O)c(C(=O)O)cc2c1`, for which the fluorescence intensity was 20900 (active).

On to `CC(c1ccccn1)N(C)C(=O)c1ccc2nc(Cc3cccc(Cl)c3)oc2c1` (configuration not stated), for which the fluorescence intensity was 5500. `O=C(CSc1ccc(/C=N/NC(=O)c2cccc(F)c2)o1)Nc1ccccc1`: the fluorescence intensity was 8800. `N#Cc1ccc(C(c2ccc(C#N)cc2)n2cncn2)cc1`: the fluorescence intensity is 5930. With `COCCNc1nc(NCc2ccc(NC(C)=O)cc2)c2sccc2n1`, the fluorescence intensity is 3410.

Take `CCNC(=O)C1CCCN(C(=O)c2cc(F)ccc2C)CC1` (configuration not stated): the fluorescence intensity was 3900. In the case of `O=C(Nc1cccc(C(=O)NC2CC2)c1)c1ccc(F)c(S(=O)(=O)N2CCOCC2)c1`, the fluorescence intensity was 6040.

Take `CNc1cncc(-c2cccc(C(=O)N3CCOCC3)c2)n1`: the fluorescence intensity was 3830.

For the compound `COc1ccc(NC(=O)CCS(=O)(=O)c2cc3c(cc2Cl)NC(=O)CO3)cc1OC`, the fluorescence intensity was 4470. As to `CC(=O)NC(c1ccccc1)c1nc(-c2ccccc2C)cs1` (configuration not stated), the fluorescence intensity is 3560. Under `COc1cnc(SCc2ccc(Cl)c(Cl)c2)nc1Cl` stands 20800 (active); under `Cc1cc(C)n(-c2c(F)c(F)c(COC(=O)c3ccccc3)c(F)c2F)n1`, 3060; under `O=C(NC(=S)Nc1cccc(-c2ccc(CO)o2)c1)c1cccs1`, 4550. As for `CC1(C)CC(CCC(=O)Nc2ccccc2Cl)C(=O)O1` (configuration not stated), the fluorescence intensity is 23100 (active).

In the case of `COc1ccc(S(=O)(=O)N(C)C)cc1NC(=O)CSc1ncccn1`, the fluorescence intensity is 2020.

On to `COCCn1c(CN(Cc2ccccc2)Cc2ccccc2)nc2c1c(=O)n(C)c(=O)n2C`, for which the fluorescence intensity is 5270. `CC1CCN(C(=O)c2cc3nc(C4CC4)cc(C(F)(F)F)n3n2)CC1`: the fluorescence intensity was 3040. With `O=C(COC(=O)/C=C/c1ccc(OC(F)F)cc1)NC1CCCCC1`, the fluorescence intensity is 5950. Under `COc1cccc(NC(=O)C2(C)CCN2C(=O)CCC2CCCC2)c1` (configuration not stated) stands 2920; under `CC(=O)c1cccc(NC(=O)[C@@H](NC(N)=O)C(C)C)c1`, 3400. On to `CCCNC(=O)CSc1nc(Cc2ccccc2)nc2ccccc12`, for which the fluorescence intensity was 2990. Regarding `O=C(/C=C/[C@H]1O[C@@H](n2cnc3c(NC(=O)c4ccccc4)ncnc32)[C@H](O)[C@@H]1O)NCc1ccccc1`, the fluorescence intensity was 6020. Take `Cc1ccc(C2SCC(=O)N2c2ccccc2)cc1` (configuration not stated): the fluorescence intensity was 3540. For `CCOC(=O)Nc1ccc2c(c1)N(C(=O)CCCl)c1ccccc1[S@]2=O`, the fluorescence intensity was 4240. For `CC(=O)Nc1ccccc1C(=O)OCC(=O)c1cccc2ccccc12`, the fluorescence intensity is 4440. In the case of `Cc1nn(Cc2ccc(C(=O)N3N=C(C(F)F)CC3(O)C(F)F)cc2)c(C)c1[N+](=O)[O-]` (configuration not stated), the fluorescence intensity is 20600 (active). Consider `CCc1cccc(C)c1NC(=O)CSc1nnc(-c2ccco2)n1N`, for which the fluorescence intensity is 23800 (active).
